According to PubChem BioAssay AID1053118 (Broad Institute, 2014):
Results with a measured potency or affinity are listed apart. Unmarked numbers belong to inactive results.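 The calls were made as follows: active = fitted half-maximal concentration for ATP signal loss at most twice the top valid dose; inconclusive = flat curve between -70 and -30%, or an invalid fit; inactive = flat within ±30%, wrong direction, or potency past limit.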

assay: HepG2 cell cytotoxicity, dose response, cytotoxicity control, cherry-picks, set 5 (AID 1053118); conditions: HepG2 viability, ATP luminescence, 72 h; series mostly up to 26 µM; activity change, negative = cytotoxicity: at the top concentration;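 also: 0% = neutral control wells and -100% = mitoxantrone positive control wells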

Compound | activity change, negative = cytotoxicity
CO[C@H]1CN(C)C(=O)c2cc(NC(=O)Nc3cc(Cl)cc(Cl)c3)ccc2OC[C@H](C)NC[C@@H]1C | -14.9%
O=C(c1cccnc1)N1C[C@H]2[C@@H](c3ccccc31)[C@@H](CO)N2CC1CCCC1 | -16.1%
N#C[C@H]1[C@H](c2ccccc2C2=CCCCC2)[C@H](CO)N1S(=O)(=O)c1ccccc1 | -13.5%
COC(=O)c1c(NC(=O)CN2CCN(c3ccccc3Cl)CC2)sc(C)c1C | -8.69%
C[C@@H]1CN([C@H](C)CO)C(=O)c2cc(NC(=O)CCCN(C)C)ccc2O[C@@H]1CN(C)Cc1ccc(-c2ccccc2)cc1 | -15.6%
CC(C)CNC(=O)c1coc(=O)c(Br)c1 | 6.5%
CCOC(=O)c1cnc(SCc2nc(N)nc(Nc3ccc(OC)cc3)n2)nc1N | 22.1%
O=C(Nc1ccccc1F)N1C[C@H]2[C@@H](c3ccccc31)[C@@H](CO)N2C(=O)C1CC1 | -10.7%
O=C(Nc1ccccc1F)N1C[C@@H]2[C@H](c3ccccc31)[C@@H](CO)N2C(=O)C1CC1 | -14.9%
O=C(Nc1ccccc1F)N1C[C@@H]2[C@H](c3ccccc31)[C@H](CO)N2C(=O)C1CCOCC1 | -14.4% [at 23.5 µM]
C[C@H](O)C#Cc1ccc2c(c1)O[C@H](CN(C)C)[C@H](C)CN([C@H](C)CO)S2(=O)=O | 0.849%
CC1CN(C(=O)c2cc3c(=O)n4ccccc4nc3n2C)CC(C)O1 (stereo unspecified) | -14.4%
Cc1c(NC(=O)c2ccc3nsnc3c2)cccc1[N+](=O)[O-] | 8.97%
C[C@@H]1CN([C@H](C)CO)C(=O)c2cc(NC(=O)CCCN(C)C)ccc2O[C@H]1CN(C)Cc1ccc(-c2ccccc2)cc1 | -18.8%
C[C@H](O)C#Cc1ccc2c(c1)O[C@H](CN(C)C)[C@@H](C)CN([C@H](C)CO)S2(=O)=O | -5.83%
C=CCC[C@H](Cc1ccc(F)cc1)C(=O)OC[C@H](Cc1c[nH]c2ccccc12)NC(=O)[C@@H](CC=C)CC(=O)N[C@@H](CO)Cc1ccccc1 | -19.8%
CO[C@H]1CN(C)C(=O)c2cc(NC(C)=O)ccc2OC[C@@H](C)N(C(=O)CN2CCOCC2)C[C@H]1C | -10.4%
CC(C)(C)c1cc(Cl)c(O)c(NC(=S)NC(=O)c2cccnc2)c1 | -3.76%

Compound | activity change, negative = cytotoxicity
Cc1ccc(C(O)c2ncc(-c3cccc4ccccc34)[nH]2)cc1F (stereo unspecified) | -16%
Cc1ccc(S(=O)(=O)N2CC[C@@H]3[C@@H](CO)Nc4ccc(-c5cccc(C(=O)N(C)C)c5)cc4[C@@H]32)cc1 | 54.7%
CC(=O)Nc1cccc(-c2ccnc3c2CC(C)(C(=O)Nc2cccc(C(F)(F)F)c2)O3)c1 (stereo unspecified) | -9.23%
COc1cccc(-c2ccc3c(c2)[C@@H]2[C@@H](CCN2S(=O)(=O)c2cccc(OC)c2)[C@H](CO)N3)c1 | -18.7%
CS(=O)(=O)N1CCN(c2ccc(NC(=O)c3ccc([N+](=O)[O-])o3)cc2)CC1 | -28.3%
C[C@H](CO)N1C[C@H](C)[C@H](CN(C)C)Oc2cc(C#C[C@@H](C)O)ccc2S1(=O)=O | -0.041%
Cc1ccc(CS(=O)Cc2ccc(C(=O)NC3CCCC(C)C3C)o2)cc1 (stereo unspecified) | -8.58%
C[C@@H]1CN([C@@H](C)CO)C(=O)c2cc(-c3ccccc3)cnc2O[C@H]1CN(C)C(=O)c1cccc(F)c1 | -6.33%
CC1(C)Cc2c(C#N)c(SCC(=O)c3ccccc3)nc(N3CCOCC3)c2CS1 | 1.34%
C[C@H]1CN([C@@H](C)CO)C(=O)c2cc(NC(=O)C3CCCCC3)ccc2O[C@H]1CN(C)Cc1ccc(-c2ccccc2)cc1 | -19.6%
Cc1cccc(NC(=O)c2ccc(C3SCC(=O)N3CCc3ccccc3)cc2)c1 (stereo unspecified) | -23.6%
O=C(Nc1nc(-c2ccncc2)cs1)C1COc2ccccc2O1 (stereo unspecified) | 9.19%
CCOC(=O)C1=C(C)Nc2nc3ccccc3n2C1c1ccncc1 (stereo unspecified) | -13%
Cc1ccc(S(=O)(=O)N2CC[C@@H]3[C@H]2c2cc(-c4cccc(C(=O)N(C)C)c4)ccc2N[C@@H]3CO)cc1 | -14.5% [at 23.5 µM]
C[C@@H]1CN([C@@H](C)CO)C(=O)c2cc(NC(=O)C3CCCCC3)ccc2O[C@@H]1CN(C)Cc1ccc(-c2ccccc2)cc1 | -15.3%
C[C@@H]1CN([C@H](C)CO)C(=O)c2cc(-c3ccccc3)cnc2O[C@@H]1CN(C)C(=O)c1cccc(F)c1 | -6.46%
NC(=O)C1=C[C@H](c2coc3ccccc3c2=O)C[C@H](OCCCCO)O1 | -5.67%
CN1c2ccc(-c3ccccc3)cc2[C@H]2[C@H](CCN2C(=O)CN2CCOCC2)[C@@H]1CO | -8.7%
